Results: the supplement of paper PMC6555819

These sequences were tested on PPARg:RXRa 270nM:90nM, anti-RXR (NR concentration 270 nM, RXRa partner concentration 90 nM) (assay: PBM binding z-score (relative to random genomic background probes); higher = stronger binding; sequences stand for … in GC…GCGATTGACAGCGTAGAATGAAGG).
In short: (§1)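 Binding buffer was PBS pH 7.4 with 2% milk, 0.02% Triton X-100, 1 mM DTT, 0.2 mg/mL BSA and 0.4 mg/ml salmon testes DNA. In it, ligand-free nuclear receptor dimers were incubated 1 h on custom Agilent 4×180K protein-binding microarrays carrying double-stranded probes. Antibodies against each partner (one per run) detected binding, and z-scores were calculated against random background probes after regression normalization of scanned fluorescence.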

Sequence | PBM binding z-score
CTCCAAAGGTCGTGCTCAGGTGAGTATACCAAAC | 4.58
TAGCCAAGGTCATGGGCCAGTATACCACGCGAAC | 6
CGAACTACGTCAGAACAGGACAGTGAAGGATGAT | -0.752
ATATGTTGGTTATCGGGTCATTCAGTTTGCGCAT | 2.19
ACAGACAGGTTATGAAGGTAACTCAGGCTATCAT | 0.402
CCGACTGGGGCAGAAAGGATACCATACCATCCGG | -0.0255
TCACGGAGGACACGAAAGGTCAGAGCTCGACATC | 2.62
TGTCAAAGTTCAAAGGCAACGTAAGTATCCACAC | 7.39
CCTCGCAGGCCAATCTGGGTCACTCAAGGCTTGA | 2.28
GCGACTGGGGCATCAGCAGGTTACCATTACTTAA | 0.73
TAGCCTAGGTCATGGGCCAGTATCCCACGCGAAC | 3.41
TCATATAGGTAAAAGGTGAAATTCGGTGTGGTAA | 8.13
CCTATTAGATGACCATAAGGGCAACCGAAGCTCG | 0.324
AGAACGAGGGCACGCTGAGTTGGTAGCAGAGTAG | 1.46
AGCACGAGGGCAATGAGTTGATAGCACGGGTGGC | -0.00435
CCGACTGGGGCATAAAGTTACCATAAGCCAGCCC | 0.803
CGAACTAGGTCATCCAGGACAGTAAATACATTGA | 6.33
ATCTCTAGGTGAAGATAGTTCAGTGAATGCAAAT | 1.55
ACTATTAGTTGACTTGGGGCAACCGATACGACGC | 0.242
TAGCTTAGGTCATTGGGCCAGTATAGTACGCATC | 3.44

Sequence | PBM binding z-score
AGAATGCGGTTATTAAGATCAGGGAATTGCGGTC | -0.202
TCTTGTAGATAAGCAGGTTAAGAAAGCTGGCCAA | 1.19
GCATATAGGTAATACAAGGTGAAAGTTCGATTGT | 4.13
GATACAGGGTCAAGGCCAGACTACGCGTATTGAT | 5.88
TCGGCTAGGTCAGTTGGTCAGCTAACGAGCTGCC | 1.28
AGTAAAAGTTCAGGACGAGGTAACGTAAAGCACG | 2.14
AGAACGAGGGCAATGAGTTGATAACACGGGTGGC | 0.983
TGAATGAGGTTATAAGCTCAGGGAACGTTGCAAA | 2.07
TCTATTAGTTGATTAGGGCATCCGAAACAGCGGA | 1.91
ATATGTAGGTTAAGGGTAATTCAGGTTGGTTCGC | 7.77
CAAACTAGGTCACAGAGGTCAAATTCCGTGCGTA | 8.65
CGAACGAGGGCATGAGTGGATAGCAAATGCCGAT | 0.947
CCGAGTAGGTTATGGGGCATTCCGGCAACGGTGA | 4.51
CGTCCCAGGTCATAGGAGGTCAGTGAAGACAGAT | 4.13
TTACCAAGTTGAAGGTCGTTGATCCCTCTGTAGA | 2.48
GCACCAAGGTGAATAGGTCGTTGATGAGTAGGCG | 1.62
ATCGAAAGGTCGTGAGGTGAGTAGACAGAAAGGC | 4.25
CGAACTAGGTGATCCAGGACAGTGAATACATTGA | 1.72
TCTTGTAGATTAACAGGAGGTTAAGAAAGATCGA | 1.41
AGAATGAGGTTATTAATATCAGGGAATTGCGGTC | 1.67

The sequences below were run on PPARg:RXRa 30nM:10nM, anti-RXR (NR concentration 30 nM, RXRa partner concentration 10 nM) in the same assay as above.
In short: as §1

Sequence | PBM binding z-score
CTCCAAAGGTCGTGCTCAGGTGAGTATACCAAAC | 1.3
TAGCCAAGGTCATGGGCCAGTATACCACGCGAAC | 2.19
CGAACTACGTCAGAACAGGACAGTGAAGGATGAT | -0.147
ATATGTTGGTTATCGGGTCATTCAGTTTGCGCAT | 0.577
ACAGACAGGTTATGAAGGTAACTCAGGCTATCAT | -0.0537
CCGACTGGGGCAGAAAGGATACCATACCATCCGG | -0.593
TCACGGAGGACACGAAAGGTCAGAGCTCGACATC | 2.28
TGTCAAAGTTCAAAGGCAACGTAAGTATCCACAC | 5
CCTCGCAGGCCAATCTGGGTCACTCAAGGCTTGA | -0.176
GCGACTGGGGCATCAGCAGGTTACCATTACTTAA | -0.277
TAGCCTAGGTCATGGGCCAGTATCCCACGCGAAC | 0.754
TCATATAGGTAAAAGGTGAAATTCGGTGTGGTAA | 8.19
CCTATTAGATGACCATAAGGGCAACCGAAGCTCG | 0.147
AGAACGAGGGCACGCTGAGTTGGTAGCAGAGTAG | -0.03
AGCACGAGGGCAATGAGTTGATAGCACGGGTGGC | -0.788
CCGACTGGGGCATAAAGTTACCATAAGCCAGCCC | -0.215
CGAACTAGGTCATCCAGGACAGTAAATACATTGA | 3.68
ATCTCTAGGTGAAGATAGTTCAGTGAATGCAAAT | 0.448
ACTATTAGTTGACTTGGGGCAACCGATACGACGC | 0.327
TAGCTTAGGTCATTGGGCCAGTATAGTACGCATC | 1

Sequence | PBM binding z-score
AGAATGCGGTTATTAAGATCAGGGAATTGCGGTC | -0.149
TCTTGTAGATAAGCAGGTTAAGAAAGCTGGCCAA | 2.41
GCATATAGGTAATACAAGGTGAAAGTTCGATTGT | 2.29
GATACAGGGTCAAGGCCAGACTACGCGTATTGAT | 2.85
TCGGCTAGGTCAGTTGGTCAGCTAACGAGCTGCC | 0.913
AGTAAAAGTTCAGGACGAGGTAACGTAAAGCACG | 0.671
AGAACGAGGGCAATGAGTTGATAACACGGGTGGC | 0.0129
TGAATGAGGTTATAAGCTCAGGGAACGTTGCAAA | 0.7
TCTATTAGTTGATTAGGGCATCCGAAACAGCGGA | 3.47
ATATGTAGGTTAAGGGTAATTCAGGTTGGTTCGC | 8.77
CAAACTAGGTCACAGAGGTCAAATTCCGTGCGTA | 7.13
CGAACGAGGGCATGAGTGGATAGCAAATGCCGAT | 0.0449
CCGAGTAGGTTATGGGGCATTCCGGCAACGGTGA | 1.83
CGTCCCAGGTCATAGGAGGTCAGTGAAGACAGAT | 1.16
TTACCAAGTTGAAGGTCGTTGATCCCTCTGTAGA | 1.36
GCACCAAGGTGAATAGGTCGTTGATGAGTAGGCG | 0.404
ATCGAAAGGTCGTGAGGTGAGTAGACAGAAAGGC | 1.29
CGAACTAGGTGATCCAGGACAGTGAATACATTGA | 0.625
TCTTGTAGATTAACAGGAGGTTAAGAAAGATCGA | 2.67
AGAATGAGGTTATTAATATCAGGGAATTGCGGTC | 0.598
